Inconclusive results are not listed. The source made the active and inactive calls. The calls were made as follows, unless noted: active = hit-call score of the fitted dose curve at least 0.9, where 1 is the maximum; inactive = score below 0.9.
Assays:
[1] = read-out: Human Leukocyte Antigen - DR isotype (HLADR), HLA-DRA (gene 3122); assay: BSK_3C_HLADR: BioMAP Diversity Plus: 3C Assay for Human Leukocyte Antigen - DR isotype (HLADR) Biomarker Activity (AID 2283019); conditions: primary human endothelial cells (HUVEC); actives raise or lower the signal
Outline: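 Compound added to primary HUVEC cultures, 24 h incubation, then HLA-DR determined by ELISA; endpoint derived by bidirectional fitting relative to DMSO negative control.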

[2] = read-out: Interleukin-8 (IL8), CXCL8 (gene 3576); assay: BSK_3C_IL8: BioMAP Diversity Plus: 3C Assay for Interleukin-8 (IL8) Biomarker Activity (AID 2283020); conditions: primary human endothelial cells (HUVEC); actives raise or lower the signal
Outline: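 Primary human umbilical vein endothelial cells (3C system) were exposed to test chemical for 24 h, then IL-8 was quantified by ELISA. Responses were fitted bidirectionally against DMSO vehicle as baseline.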

[3] = read-out: Monokine induced gamma interferon (MIG), CXCL9 (gene 4283); assay: BSK_3C_MIG: BioMAP Diversity Plus: 3C Assay for Monokine induced gamma interferon (MIG) Biomarker Activity (AID 2283021); conditions: primary human endothelial cells (HUVEC); actives raise or lower the signal;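 as to AC50: MIG protein level measured by immunoassay in the treated endothelial cultures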
Outline: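 Primary human umbilical vein endothelial cells in the 3C system were exposed to chemical for 24 h, after which MIG was quantified by ELISA. Activity was fitted bidirectionally against DMSO as negative control and baseline.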

[4] = target: human Vitamin D Receptor (VDR), VDR (gene 7421) (UniProt P11473); assay: ATG_VDR_TRANS: Attagene TRANS-FACTORIAL HepG2 Assay for human Vitamin D Receptor (VDR) (AID 2283022; active = hit-call score of the fitted dose curve at least 0.9, where 1 is the maximum)
Outline: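 Multiplexed TRANS reporter in HepG2; 24 h treatment; reporter mRNA by RT-PCR plus capillary electrophoresis; upregulation scored relative to DMSO.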

[5] = BSK_3C_SRB: Viability Assessment in the BioMAP Diversity Plus: 3C Assay (AID 2283023); conditions: primary human endothelial cells (HUVEC);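 also: cells read 24 h after compound dosing; fitted both ways against DMSO so a hit may be signal rise or drop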
Outline: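 Overt cytotoxicity is gauged in parallel confluent HUVEC cultures by SRB total-protein staining at the time of biomarker measurement, 24 h after dosing. Gain or loss of signal is fitted versus DMSO.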

[6] = read-out: Matrix Metallopeptidase 1 (MMP1), MMP1 (gene 4312); assay: BSK_BE3C_MMP1: BioMAP Diversity Plus: BE3C Assay for Matrix Metallopeptidase 1 (MMP1) Biomarker Activity (AID 2283024); conditions: primary human bronchial epithelial cells; actives raise or lower the signal
Outline: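 Primary human bronchial epithelial cells were dosed with test chemicals, and MMP1 levels were measured by ELISA 24 h later. Data were fitted bidirectionally against DMSO as the negative control and activity baseline.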

[7] = BSK_3C_Vis: BioMAP Diversity Plus: 3C Assay for Morphology Visualization (AID 2283025); conditions: primary human endothelial cells (HUVEC);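 also: fitted both ways so gain or loss versus DMSO counts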
Outline: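 Human umbilical vein endothelial cells in the 3C system were imaged by light microscopy 24 h after chemical dosing to record cell morphology. Activity was fitted bidirectionally against DMSO as negative control and baseline; the endpoint serves as a background control.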

[8] = read-out: Pselectin, SELP (gene 6403); assay: BSK_4H_Pselectin: BioMAP Diversity Plus: 4H Assay for Pselectin Biomarker Activity (AID 2283026); conditions: primary human endothelial cells (HUVEC); actives raise or lower the signal
Outline: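 Primary human umbilical vein endothelial cells were exposed to test chemical for 24 h, then cell-surface P-selectin was quantified by ELISA. Activity was fitted bidirectionally against DMSO as negative control and baseline.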

[9] = BSK_4H_SRB: Viability Assessment in the BioMAP Diversity Plus: 4H Assay (AID 2283027); conditions: primary human endothelial cells (HUVEC);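 also: cells exposed to compound for 24 h before staining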;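 as to AC50: curves fitted both ways versus DMSO so AC50 may be loss or gain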
Outline: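 Absorbance at 560 nm of SRB-stained total protein served as the viability read-out in confluent primary human umbilical vein endothelium 24 h after chemical treatment. Curves were fitted bidirectionally against DMSO as negative control.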

[10] = BSK_BE3C_SRB: Viability Assessment in the BioMAP Diversity Plus: BE3C Assay (AID 2283028); conditions: primary human bronchial epithelial cells;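 as to AC50: fitted both ways so AC50 may mark signal gain or loss versus DMSO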
Outline: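 SRB total-protein staining (0.1%, after TCA fixation) of chemically dosed human bronchial epithelial primary cells at 24 h; DMSO serves as the negative control for bidirectional curve fitting.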

[11] = read-out: Thrombomodulin, THBD (gene 7056); assay: BSK_3C_Thrombomodulin: BioMAP Diversity Plus: 3C Assay for Thrombomodulin Biomarker Activity (AID 2283029); conditions: primary human endothelial cells (HUVEC); actives raise or lower the signal
Outline: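 Primary human umbilical vein endothelial cells (3C system) were exposed to chemical for 24 h, then thrombomodulin levels were measured by ELISA. Activity was fitted bidirectionally against the DMSO negative control as baseline.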

[12] = read-out: Vascular endothelial growth factor receptor 2 (Homo sapiens) (UniProt P35968); assay: BSK_4H_VEGFRII: BioMAP Diversity Plus: 4H Assay for Vascular endothelial growth factor receptor 2 (VEGFR2) Biomarker Activity (AID 2283031); conditions: primary human endothelial cells (HUVEC); actives raise or lower the signal;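 as to AC50: cell-surface VEGFR2 protein level quantified by ELISA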
Outline: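 In this multiplexed HUVEC system, biomarker ELISA was performed after 24 h chemical exposure. Parallel SRB staining (TCA fixation, 560 nm) tracked cytotoxicity; DMSO served as baseline.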

[13] = read-out: Human Leukocyte Antigen - DR isotype (HLADR), HLA-DRA (gene 3122); assay: BSK_BE3C_HLADR: BioMAP Diversity Plus: BE3C Assay for Human Leukocyte Antigen - DR isotype (HLADR) Biomarker Activity (AID 2283032); conditions: primary human bronchial epithelial cells; actives raise or lower the signal
Outline: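 Human primary bronchial epithelial cells in the BE3C system were exposed to chemicals for 24 h, after which HLA-DR levels were quantified by ELISA. Activity was fitted bidirectionally, gain or loss of signal, against DMSO as negative control and baseline.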

[14] = read-out: Vascular cell adhesion molecule 1 (VCAM1), VCAM1 (gene 7412); assay: BSK_4H_VCAM1: BioMAP Diversity Plus: 4H Assay for Vascular cell adhesion molecule 1 (VCAM1) Biomarker Activity (AID 2283033); conditions: primary human endothelial cells (HUVEC); actives raise or lower the signal
Outline: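 Primary human umbilical vein endothelial cells were exposed to chemicals for 24 h, after which VCAM-1 was quantified by ELISA. Responses were fitted bidirectionally against DMSO as negative control and activity baseline.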

[15] = read-out: Interferon-gamma inducible Protein 10 (IP10), CXCL10 (gene 3627); assay: BSK_BE3C_IP10: BioMAP Diversity Plus: BE3C Assay for Interferon-gamma inducible Protein 10 (IP10) Biomarker Activity (AID 2283034); conditions: primary human bronchial epithelial cells; actives raise or lower the signal
Outline: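 Human primary bronchial epithelial cells were exposed to chemicals for 24 hours, after which IP-10 levels were measured by ELISA. Data were fitted bidirectionally against DMSO, which served as the negative control and activity baseline.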

[16] = read-out: Monokine induced gamma interferon (MIG), CXCL9 (gene 4283); assay: BSK_BE3C_MIG: BioMAP Diversity Plus: BE3C Assay for Monokine induced gamma interferon (MIG) Biomarker Activity (AID 2283035); conditions: primary human bronchial epithelial cells; actives raise or lower the signal
Outline: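 MIG level was determined by ELISA after 24 h chemical treatment of primary human bronchial epithelial cells. Values were fitted bidirectionally with DMSO as the negative control and activity baseline.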

[17] = read-out: Transforming growth factor beta 1 (TGFb1), TGFB1 (gene 7040); assay: BSK_BE3C_TGFb1: BioMAP Diversity Plus: BE3C Assay for Transforming growth factor beta 1 (TGFb1) Biomarker Activity (AID 2283036); conditions: primary human bronchial epithelial cells; actives raise or lower the signal
Outline: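 Human primary bronchial epithelial cells (BE3C system) were dosed with chemical and TGF-b1 levels measured by ELISA at 24 h. Activity was fitted bidirectionally relative to DMSO negative control as baseline.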

[18] = read-out: Plasminogen activator inhibitor-1 (PAI1), SERPINE1 (gene 5054); assay: BSK_BE3C_PAI1: BioMAP Diversity Plus: BE3C Assay for Plasminogen activator inhibitor-1 (PAI1) Biomarker Activity (AID 2283037); conditions: primary human bronchial epithelial cells; actives raise or lower the signal
Outline: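 Human primary bronchial epithelial cells were exposed to chemical for 24 h, then PAI-1 was quantified by ELISA. Activity was fitted bidirectionally relative to the DMSO negative control baseline.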

[19] = read-out: urokinase plasminogen activator (uPA), PLAU (gene 5328); assay: BSK_BE3C_uPA: BioMAP Diversity Plus: BE3C Assay for urokinase plasminogen activator (uPA) Biomarker Activity (AID 2283038); conditions: primary human bronchial epithelial cells; actives raise or lower the signal
Outline: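 Using confluent primary human lung bronchial epithelial cultures, we dosed chemicals, waited 24 h, then ran a uPA ELISA, fitting bidirectionally against DMSO.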

[20] = read-out: Urokinase-type plasminogen activator receptor (uPAR), PLAUR (gene 5329); assay: BSK_4H_uPAR: BioMAP Diversity Plus: 4H Assay for Urokinase-type plasminogen activator receptor (uPAR) Biomarker Activity (AID 2283030); conditions: primary human endothelial cells (HUVEC); actives raise or lower the signal
Outline: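 Endpoint derived via bidirectional curve fitting against DMSO baseline; readout was ELISA detection of uPAR on umbilical vein endothelial cells at 24 h post-treatment, with SRB-stained parallel cultures assessing cytotoxicity.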

Measured: AC50

Chain of human Vitamin D Receptor (VDR), VDR (gene 7421) (P11473 whole entry, looked up): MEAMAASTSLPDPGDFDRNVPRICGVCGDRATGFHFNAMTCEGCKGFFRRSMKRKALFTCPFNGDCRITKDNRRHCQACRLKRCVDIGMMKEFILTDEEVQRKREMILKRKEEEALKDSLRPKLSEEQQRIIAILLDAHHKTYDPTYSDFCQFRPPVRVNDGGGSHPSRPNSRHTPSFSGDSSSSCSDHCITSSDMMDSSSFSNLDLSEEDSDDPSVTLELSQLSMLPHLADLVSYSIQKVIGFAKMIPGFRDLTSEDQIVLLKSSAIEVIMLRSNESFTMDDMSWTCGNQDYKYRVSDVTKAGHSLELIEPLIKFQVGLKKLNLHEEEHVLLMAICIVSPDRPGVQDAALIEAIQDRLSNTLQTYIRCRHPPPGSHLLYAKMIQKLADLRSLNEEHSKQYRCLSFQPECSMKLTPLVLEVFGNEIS

CC(C)(c1ccccc1)c1ccc(O)c(C(C)(C)c2ccccc2)c1
inactive: [4] | [11]
active: [1] 7.99 µM | [2] 10.1 µM | [3] 10.5 µM | [5] 8.56 µM | [6] 32.3 µM | [7] 5.31 µM | [8] 6.57 µM | [9] 8.09 µM | [10] 25.6 µM | [12] 7.22 µM | [13] 13.6 µM | [14] 8.48 µM | [15] 12 µM | [16] 22.7 µM | [17] 16.8 µM | [18] 14.3 µM | [19] 16.2 µM

O=C(OC1CCCCC1)c1ccccc1C(=O)OC1CCCCC1
inactive: [3] | [4] | [10] | [11] | [16] | [17] | [18] | [19]
active: [1] 8.72 µM | [2] 8.46 µM | [5] 10.9 µM | [6] 4.58 µM | [7] 5.63 µM | [8] 9.57 µM | [9] 13 µM | [20] 13 µM | [12] 9.97 µM | [13] 13 µM | [14] 20.9 µM | [15] 20.9 µM

CCCCCCCCC(=O)NCc1ccc(O)c(OC)c1
active: [1] 20 µM | [9] 20 µM | [15] 20 µM | [18] 20 µM
not listed: [20]
inactive: all other assays above

CC(C)(C)CC(C)(C)c1ccc(O)cc1
inactive: [4] | [11] | [12]
active: [1] 6.4 µM | [2] 10.1 µM | [3] 12.4 µM | [5] 7.28 µM | [6] 33.7 µM | [7] 6.71 µM | [8] 11.4 µM | [9] 9.01 µM | [10] 13.3 µM | [13] 19.3 µM | [14] 7.98 µM | [15] 16.6 µM | [16] 34.5 µM | [17] 14.7 µM | [18] 30.9 µM | [19] 26.6 µM

ClC1(Cl)C2(Cl)C3(Cl)C4(Cl)C(Cl)(Cl)C5(Cl)C3(Cl)C1(Cl)C5(Cl)C24Cl (stereo unspecified)
not listed: [16] | [20]
inactive: all other assays above

O=[N+]([O-])c1ccc2c3c(cccc13)CC2
active: [1] 13.7 µM | [5] 20 µM | [7] 8.8 µM
not listed: [16]
inactive: all other assays above

COP(=S)(OC)Oc1ccc(Sc2ccc(OP(=S)(OC)OC)cc2)cc1
active: [1] 28.5 µM | [2] 7.51 µM | [5] 20 µM | [7] 13.6 µM | [8] 14.5 µM | [9] 9.79 µM | [13] 8.14 µM | [14] 30.2 µM | [15] 18.2 µM
not listed: [16]
inactive: all other assays above

COP(=S)(OC)Oc1ccc(S(=O)(=O)N(C)C)cc1
active: [1] 32.3 µM
not listed: [16]
inactive: all other assays above

O=c1[nH]c(=O)[nH]c(=O)[nH]1
not listed: [20]
inactive: all other assays above

NC(=S)Nc1ccccc1
not listed: [16] | [20]
inactive: all other assays above

O=C(O)C(Cl)(Cl)Cl
not listed: [16] | [20]
inactive: all other assays above

CCC(C)(C)c1ccc(O)c(C(C)(C)CC)c1
inactive: [12]
active: [1] 7.84 µM | [2] 8.88 µM | [3] 13.3 µM | [4] 55 µM | [5] 7.65 µM | [6] 34.8 µM | [7] 6.71 µM | [8] 7.72 µM | [9] 11.7 µM | [10] 28.8 µM | [11] 34.5 µM | [20] 11.4 µM | [13] 25.2 µM | [14] 10.4 µM | [15] 19 µM | [17] 20 µM | [18] 31.4 µM | [19] 32.4 µM

Source: PubChem BioAssay (EPA / NIEHS)
